Assay results: the supplement of paper PMC10681739

Target: RUNX1 (UniProt Q01196)
Test: RUNX1 binding intensity (PBM fluorescence) in presence of ETS1, normalised to RUNX1-only experiment (arbitrary fluorescence units); higher = stronger binding
Settings: RUNX1 concentration 2 nM; ETS1 concentration 25 nM
Description: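 Cooperative gcPBM on 36-bp genomic probes with neighbouring ETS1 and RUNX1 sites. Recombinant human RUNX1 (2 nM) was incubated alone or with ETS1 (25 nM) and detected with anti-RUNX1 antibody plus Alexa488 secondary. Values are medians over 4 replicate spots; the RUNX1+ETS1 data were normalised to the RUNX1-only data. The probes sit in constant array flanks that are not printed.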
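Further: Full-length recombinant human ETS1 or RUNX1 bound to double-stranded 36-bp genomic probes on microarrays, detected by protein-specific primary antibody and Alexa488 secondary, spot fluorescence as median of four replicate spots.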

Sequence of RUNX1 (Q01196 whole entry): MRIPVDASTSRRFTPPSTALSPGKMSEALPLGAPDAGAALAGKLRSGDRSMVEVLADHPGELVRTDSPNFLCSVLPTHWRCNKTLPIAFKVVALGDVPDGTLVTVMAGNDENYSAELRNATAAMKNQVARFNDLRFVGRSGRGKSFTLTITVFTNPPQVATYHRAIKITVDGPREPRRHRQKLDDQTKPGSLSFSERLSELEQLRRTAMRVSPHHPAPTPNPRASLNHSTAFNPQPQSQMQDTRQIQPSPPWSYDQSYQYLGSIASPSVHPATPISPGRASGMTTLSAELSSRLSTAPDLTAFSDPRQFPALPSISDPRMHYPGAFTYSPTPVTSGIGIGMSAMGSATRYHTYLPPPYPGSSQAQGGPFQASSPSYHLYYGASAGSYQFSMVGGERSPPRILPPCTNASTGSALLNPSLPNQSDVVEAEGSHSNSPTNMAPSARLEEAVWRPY

Sequence	RUNX1 binding intensity
CTCCCACATCCGAAGCGGCGCAACCCACAACAGCCT	1620
TCGTGTTCTCTTCCGTTCTGTGGTAGCTTTTTGGTA	1870
GTGGATTTCACATCCTGTCCTAGCGGTATGTTTGTC	1750
CAGACACCAACGCTCGGAAACCGCCAGACACCAAGG	888
CTCTGAACTTCCTCTCTTTTAACCACAACTTACTAC	14100
TTTGCTGCAGAAGGATGTGGTTTATTCAGGTTTGAC	1270
CCGGGCGCCACTTCCGGTCCCCGTGGTCACGTGACC	3740
AGTTGGTTCCTTCCGGTGGGTTTGTGGGCTTGGGGT	1880
CCCCGCGGAACTCTGGCACAGTCAGCTGACCGCAGA	1440
GGGGGCGGAAGTTTCGGTGCATTGTGGGTTCTCCTG	1140
CTGAGACCTCGGGCAGGATGTGGCTTCCCCAGAGTT	1180
AGCGACAGCGGATGCTCTCTGGCCGCAACATTCTTT	1080
GGGCCCGGGCCAGGAAGTGGTTTTGCAGAGGTGTTT	1930
CGAAAGTGACCGGAAGTAACCGCCGGGCCAAGATGG	1530
TCCCCACACTTCCGGCCCCGCCCGCACAGCCGCACC	5780
TCTTTAAAACCCGGAAGTTCCTGTGGTTCATACGCT	1940
TGCCTTCTACTCCGGAACTCAGACCGCTGCCTTCTA	946
ATTACAGGAAGTATGTCCTCCTCTGCCTAACCACTG	1270
CCATCTTCATACAGGATGCTGTGGTATGTAAAACAA	1240
CATCAAGTATTTCCTCACGCAAGCAACCGCATCCAT	1380

Sequence	RUNX1 binding intensity
GCCCCCGGAAGCTGTCGCCCCGTGCGGTGTGTGCTG	1330
AGAAGGAACTACACAGGAAACCCACTGCCTCGATGG	865
CGGTGGCTTCCGGCCCATGGCGGTGGTTGGTGACTC	1840
GGGAACTGGGGAAGGGGATGTGGTAACCAGAACCAC	1050
TTGTCACGTCCGGCACGCCGCGAACCGCAAGGAACC	2720
GAACTTCCGGGACCACGTGACGTAGAACCACAACAA	1690
ATCCCACTATAGGAAGCTTCTCTGTGGTTTTGAGCC	1910
ATGCCTGTAGGAGGATGTGGTTTCTACACAACTCTG	1400
GGTTCATTTCCTTTTCCTCCTTGTGGTATAAAAGAG	2890
CCTTGCTACAGGATGTTTTGACCACGAGCCCAGGAG	1390
GAGTGACTGCTAACGGATGTGTGGTTTCTTTAGTTT	1470
GACAGACCTTAGGAAGTCGCGGTTTCATCAGGGCTT	1220
TATTTCCTGTGCACAGAAGCAGCTGGGCCGCAGAGT	1940
GTCCCCGACTTCCGCTCTCGGTTGGTGGTTGGCTTT	2590
GGGATCCTTCCGCTCCGGGTTAACCCCGACCGCGCC	1620
GCGCGGCGCGACCGGACGCTGCGGGCGGGGAAGAGG	929
CTTGTTCTATTTCCTGTTTGTGGTGAGTGACTGTCT	3140
GCCACACTTCCGGCGGGGCTGCGACCGCAGAGGGGC	3600
TGGCTGTCACTTCCTGTCCCACTGTGGTTCCTGGGA	1820
AGCGCGCCGCCGACCGGATGCGGGAACTGGGCTCGG	1550
